An excerpt weighted towards active compounds, which were near 6.3% of everything screened.
RORgamma inh = inhibitors of mouse ROR gamma transcriptional activity; Drosophila S2 Gal4-RORgamma UAS-luciferase reporter, 20 h; 310,000 tested, 5.4% active; AID 2551; Potency, µM (doses to about 53.6 µM), for the others: top-dose activity change, negative = inhibition, actives largely listed as inhibitors; P51450; note: % is set by controls: 0 for no effect and ±100 for the full control effect; nearly all actives have a fitted effect of over 60% in size
Target sequence (P51450 whole entry, looked up, the tested form may be a part): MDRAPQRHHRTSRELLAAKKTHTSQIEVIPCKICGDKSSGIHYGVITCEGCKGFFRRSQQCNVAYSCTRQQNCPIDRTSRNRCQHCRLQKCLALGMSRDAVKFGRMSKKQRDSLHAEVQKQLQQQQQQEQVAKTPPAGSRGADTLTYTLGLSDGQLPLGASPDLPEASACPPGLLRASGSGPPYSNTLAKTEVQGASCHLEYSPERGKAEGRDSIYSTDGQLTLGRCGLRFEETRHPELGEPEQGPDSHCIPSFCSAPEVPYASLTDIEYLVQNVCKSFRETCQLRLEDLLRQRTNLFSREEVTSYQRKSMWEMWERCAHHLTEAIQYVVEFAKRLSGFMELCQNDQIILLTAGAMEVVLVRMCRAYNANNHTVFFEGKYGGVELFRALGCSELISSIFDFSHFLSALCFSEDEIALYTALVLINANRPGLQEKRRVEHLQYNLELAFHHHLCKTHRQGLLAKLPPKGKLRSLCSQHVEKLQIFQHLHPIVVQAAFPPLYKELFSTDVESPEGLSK
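A Gal4/UAS one-hybrid system in insect cells: metallothionein-promoter Gal4–ROR gamma fusion plus Photinus luciferase reporter. Copper sulfate 700 uM final, 20 hr ambient incubation, luminescent detection after 10 min with reagent.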
HepG2 viability = counter-screen for TGF-b inhibitors: cytotoxicity in HepG2 cells | HepG2 CAGA-GFP viability, ATP luminescence, 18 h | Potency, µM (top dose mostly 46.1 µM), without a hit: at the highest dose activity change, negative = cytotoxicity, usual class: cytotoxic | 410,000 tested, 0.76% active | AID 588856
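CellTiter-Glo luminescence gave cytotoxicity after 18 hours at 37 degrees C. The cells were HepG2 CAGA-GFP in 1% FBS DMEM, stimulated with 500 pg/mL TGF-beta after compound addition. %Activity was normalised to no-cell wells (complete cell-killing) and DMSO (no toxicity), and curves were fitted and classified.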
ATXN viability = cell viability loss in ATXN counter-screen | S2 cells (HEK-293 line with an ATXN2-luciferase reporter) viability, CellTiter-Fluor protease fluorescence, 24 h | Potency, µM (top dose mostly 56.7 µM), hits mostly cytotoxic | 400,000 tested, 0.49% active; note: nearly all actives have a fitted effect of over 40% in size
TGFb SMAD3 inh = inhibitors of TGF-b signaling; HepG2 CAGA-GFP TGF-b/SMAD3 reporter, GFP fluorescence, 18 h; TGF-beta stimulated, 500 pg/mL final; Potency, µM (highest dose often 46.1 µM), for the others: top-dose activity, negative = inhibition, hits mostly inhibitors; 410,000 tested, 1.2% active; AID 588855; note: % is set by controls: 0 for no effect and ±100 for the full control effect; nearly all actives have a fitted effect of over 65% in size
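Per well, imaged GFP fluorescence of HEPG2 CAGA-GFP cells gives the signal; cells get compound, then TGF-beta (500 pg/mL final), 18 h at 37 degrees C; %Activity versus -TGF-beta and +DMSO controls.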
Gal4-VP16 FLuc = Gal4-VP16 reporter inhibition counter-screen; Drosophila S2 Gal4-VP16 UAS-luciferase, luminescence, 20 h; Potency, µM (titrated, usually from 53.6 µM), for inactives: at the highest dose activity, negative = inhibition, hits mostly inhibitors; 310,000 tested, 3.5% active;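 note: Gal4-VP16 expression switched on by copper sulfate through the metallothionein promoter; % is set by controls: 0 for no effect and ±100 for the full control effect; nearly all actives have a fitted effect of over 50% in size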
ATXN2 expr inh = inhibitors of ATXN2 expression | HEK-293 ATXN2-luciferase reporter, luminescence, 24 h | Potency, µM (doses to about 57 µM), inactives show at the highest dose activity change, negative = inhibition, usual class: inhibitors | 360,000 tested, 0.72% active; note: % is set by controls: 0 for no effect and ±100 for the full control effect; nearly all actives have a fitted effect of over 55% in size
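ATXN2-luciferase reporter cells (luciferase flanked by upstream and downstream ATXN2 gene portions) were treated 24 h at 37 °C with compounds at up to 57 uM. SteadyGlo luminescence gave expression; GF-AFC fluorescence gave viability.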
Starred values were filed as active, the others as inactive; i = inactive; ? = inconclusive; / = not tested or not shown; [ ] = remark or other dose. Calls come from the whole dose curve; as a rule, active = well fitted curve in the direction sought with a large enough effect; inconclusive = small, poorly fitted or top-dose-only effect, or another doubt; inactive = no such curve, though single readings can be large; an effect the other way counts as inactive or inconclusive. Potency is the fitted concentration of half-maximal effect.

SMILES	RORgamma inh	HepG2 viability	ATXN viability	TGFb SMAD3 inh	Gal4-VP16 FLuc	ATXN2 expr inh
CCC/C(C)=N/NC(=O)c1ccccc1O	?	-9.5%	i	-5.5%	?	-6.3%
Oc1ccc(NCc2cccc(OCc3ccc(F)cc3)c2)cc1	10µM*	-94.6%	i	?	?	/
CCOC(=O)N1CCN(c2nc(C(F)(F)F)nc3c(C)cc(C)cc23)CC1	?	-24.9%	i	13.1%	20µM*	-17.6%
CCc1nnc(NC(=O)c2ccc3ccccc3n2)s1	3.1%	-47.5%	i	?	-1.6%	40.3%
COc1ccc(CCN(C)CCC(=O)Nc2ccc(C)cc2)cc1OC	15.5%	-2.3%	i	-10.5%	-1.0%	3.5%
Brc1csc2ncccc12	-3.1%	32.1%	i	3.3%	-6.7%	-5.7%
O=C1c2ccccc2C(=O)c2c(NCc3cccnc3)cccc21	-19.5%	-20.9%	i	-19.4%	3.16µM*	8.8%
COc1ccc(-c2csc3nc(C)nc(N4CCCCC4)c23)cc1OC	10µM*	-7.4%	i	-3.0%	9.9%	42.7%
COc1ccc(S(=O)(=O)NCc2cccnc2)cc1Br	?	7.08µM*	?	-20.3%	11.2µM*	/
Cc1ccc(NC(=S)NC(=O)C2CCCC2)cc1C	3.55µM*	-19.5%	i	-26.9%	4.47µM*	54.2%
COc1ccc(NC(=O)c2ccc3ccccc3c2)cc1	-32.7%	-4.7%	?	3.0%	-1.8%	/
COC(=O)[C@@H]1CCCN1Cc1ccc2c(c1)CN(Cc1ccc3c(c1)CCO3)CCO2	/	/	i	/	/	/
Cc1cc(=O)[nH]c(N=N/C(=N/Nc2ccc(O)cc2)c2ccccc2)n1	-7.3%	-25.5%	?	-8.7%	-1.1%	?
O=C(CCCc1nc(-c2ccccc2Cl)no1)NC1CCCC1	8.91µM*	-26.0%	?	-8.0%	?	/
O=C(Nc1ccncc1)Nc1cccc(Cl)c1	23.1%	-24.0%	i	-11.9%	-4.4%	-19.1%
COc1ccc(C(=O)/C=C/C(=O)N(Cc2ccccc2)C(C(=O)NC2CCCCC2)c2ccncc2)c(O)c1 (stereo not drawn)	-3.1%[10 µM]	7.8%	?	?	1.9%	-21.2%
O=C(NCCCN1CCN(c2ccc(F)cc2)CC1)c1cc2c(s1)-c1ccccc1OC2	/	-84.5%	?	?	/	28.2µM*
COc1cc(OC)c(OC)cc1/C=N/NC(=S)NCCN1CCOCC1	3.98µM*	-20.7%	i	-0.5%	7.08µM*	-8.1%
c1ccc(-c2nnc(SCc3nc4ccccc4[nH]3)n2Cc2ccco2)cc1	11.2µM*	-18.0%	i	-4.0%	?	-11.5%
COc1ccc(C2CC(c3ccccc3)=NN2c2ccc(/C=N/NC(=O)c3ccncc3)cc2)cc1 (stereo not drawn)	3.16µM*	-22.4%	i	1.8%	7.08µM*	-18.4%
Cc1cccc2nc(CSc3nnc4ccccn34)cn12	11.2µM*	1.6%	i	7.3%	?	-9.2%
CC1CCC(C(C)C)C(OC(=O)Cn2c(-c3ccc(Cl)cc3)[n+](C)c3ccccc32)C1 (stereo not drawn)	?	11.2µM*	?	?	?	?
COc1cc(OC)cc(C(=O)NCc2ccc3[nH]c(C)cc3c2)c1	5.8%	-17.8%	i	-10.7%	-22.8%	11.2%
CCCCCCCCCCS(=O)(=O)N/N=C/c1ccc(O)cc1	-1.1%	-94.2%	i	12.6µM*	?	-30.6%
Cc1c(Br)c(=O)oc2c(Br)c(O)c(O)cc12	5.01µM*	-29.1%	/	?	-20.0%	2.4%
SMILES	RORgamma inh	HepG2 viability	ATXN viability	TGFb SMAD3 inh	Gal4-VP16 FLuc	ATXN2 expr inh
COc1ccc2c(CN3CCN(c4ccccc4F)CC3)cc(=O)oc2c1	/	-11.9%	i	?	/	-8.7%
C/C(=N\Nc1nccnc1Cl)c1ccc(Cl)c(Cl)c1	?	0.4%	i	?	?	20.2%
COc1cc(C)nc(-n2nc(C)cc2OC)n1	3.16µM*	-6.9%	i	1.5%	?	4.2%
Cc1ccc2c(c1)c1c(n2CC(O)Cn2c(C)nc3ccccc32)CCCC1 (stereo not drawn)	1.58µM*	-96.4%	31.6µM*	?	-23.8%	?
COc1ccc(C2=C(C)C(=NCCCN3CCN(c4cc(C)ccc4C)CC3)NS2(=O)=O)cc1	/	10µM*	/	?	/	/
COCCNc1nnc(SCC(=O)Nc2sc3c(c2C(=O)c2ccccc2)CCCC3)s1	15.8µM*	-19.7%	i	?	?	-27.0%
CC(C)CC(=O)/C=C/n1c(=S)oc2ccccc21	-96.1%	-45.1%	/	-27.3%	11.2µM*	?
Cc1onc(-c2ccccc2Cl)c1C(=O)NCc1cccnc1	1.6%	-4.9%	i	11.1%	20.0%	1.8%
CN(C(=O)CN1CCC(NC(=O)c2ccccc2Br)CC1)C1CCCCC1	-28.0%	-5.2%	i	4.2%	16.4%	-2.2%
CC(C)(C)C(=O)NNc1nc(-c2ccccc2)c2cc(Br)ccc2n1	-17.9%	-2.4%	i	-9.1%	4.2%	-1.5%
COc1ccc2c(C(=O)NCc3ccc4c(c3)OCO4)c(-c3ccc(S(C)(=O)=O)cc3)sc2c1	/	-3.1%	35.5µM*	-5.1%	/	?
CCOc1ccc(S(=O)(=O)NCCc2csc3nc(-c4cccc(C)c4)nn23)cc1	/	-14.4%	/	-9.4%	/	/
CC(C)[C@@H]1Cc2[nH][nH]c(=O)c2[C@H](c2ccc(F)cc2)O1	/	/	i	/	/	0.4%
COC(=O)[C@@H]1CCCN1Cc1ccc2c(c1)CN(Cc1ccc3c(c1)CCCN3C)CCO2	/	/	i	/	/	/
CC(C)(C)c1ccc(C(=O)N2CCCCCC2=O)cc1	?	-19.8%	i	13.0%	2.24µM*	6.31µM*
N#CC1C(=O)NC(=O)C(C#N)C12CCCC2 (stereo not drawn)	/	-4.4%	i	1.1%	/	6.4%
COc1ccccc1C(NC(=O)C1CCN(CCOc2ccc(Cl)cc2Cl)CC1)c1ccccn1 (stereo not drawn)	/	12.6µM*	20µM*	?	/	31.6µM*
CCN(CC)CCNC(=O)c1ccc(Cn2c(=O)c3cccn3c3cccnc32)cc1	/	-6.6%	/	/	/	/
COc1ccc(OC)c(-n2c(-c3cccc(C)c3)n[nH]c2=S)c1	2.51µM*	-5.3%	i	0.1%	-29.4%	/
CCCOc1ccc(S(=O)(=O)NCCCN2CCOCC2)c2ccccc12	10µM*	-14.7%	i	2.0%	-26.6%	-3.8%
COc1ccc(C=Cc2cc(OC)c(OC)c(OC)c2)cc1O	/	/	/	/	/	0.3%
